About 83,000 compounds went through this panel and 20% of them were active in at least one assay; those are over-represented in the sample as a whole.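 Compound tested at a single concentration for 48 hours in 96-well plates; a percent growth value below 10 was scored as active.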 Active and inactive are the calls of the source.

The test system of this assay is OVCAR-5 ovarian. Put plainly: NCI-60 one-dose screen, 48 h (100 = growth as untreated, 0 = no growth, -100 = all killed). The note with it: 10 µM unless noted. As to the method: Growth inhibition of the OVCAR-5 human tumor cell line is measured as a screen for anti-cancer activity. Cells are grown in 96 well plates and exposed to the test compound for 48 hours. Compounds are tested at a single concentration, which is 10^-5 M for most compounds. The reported endpoint is percent growth (GI% or GIPRCNT), where numbers from 0 - 100% represent growth inhibition, and numbers from -100% - 0 represent cell death. For example, a value of 40 represents 60% growth inhibition. A value of 0 means no net growth occurred over the course of the experiment. A value of -40 indicates 40% of cells at the beginning of the experiment died by the end of the experiment. A value of -100 means all cells are dead at the end of the experiment.
NCI-60 Human Tumor Cell Lines Screen was performed using the standard one-dose NCI protocol, which is described in more detail at https://dtp.cancer.gov/discovery_development/nci-60/default.htm.
Compounds with GIPRCNT values below 10 were considered active. Activity score was based on GIPRCNT using the following formula: […]
Score is 0 for GIPRCNT values of 100 or above, 50 for GIPRCNT values of 0, and 100 for GIPRCNT values of -100.
On to `Cc1ccc(-c2nc(/C=C3/C(=O)Nc4ccc(F)cc43)c3ccccn23)cc1`, for which the growth was 69.2% (inactive).

Take `COc1ccc(-c2nn(-c3ccccc3)cc2/C=C/C(=O)NNC(=O)Nc2ccc(C)cc2)cc1`: the growth is 103% (inactive). On to `O=C(/C=C/c1ccc(Oc2ccc(Br)cc2)cc1)c1ccc(Br)cc1`, for which the growth was 110% (inactive). For `CCOC(=O)C1=C(C)/C(=C\c2[nH]c(C)c(C(=O)OCC)c2C)N=C1C`, the growth was 97.8% (inactive).

In the case of `CN(Cc1cc(Br)cc(Br)c1O)Cc1cc(Br)cc(Br)c1O`, the growth was 68.9% (inactive).

Turning to `O=C(Nc1cc(Cl)ccc1O)c1cccc(Nc2ccnc(C(F)(F)F)c2)c1`, the growth is 77.8% (inactive). For `O=C1Nc2ccccc2/C1=C\c1c[nH]c2ccc(Br)cc12`, the growth is 80.4% (inactive). `CCOC(=O)C(Cc1ccc(OC)cc1)C(=O)OCC`: the growth was 72% (inactive). The figure for `CCCn1nc(C(=O)N(C)Cc2ccccc2)c2c1CCC(N1CCc3ccccc31)C2` (stereo not given) is 92.2% (inactive).

With `CNC(=O)c1ccccc1Nc1nc(Nc2cc(OC)c(OC)c(OC)c2)ncc1Br`, the growth is 13.3% (inactive). Consider `O=C1/C(=C\c2cccc3nccnc23)SC(=S)N1CCc1ccc(O)cc1`, for which the growth was 104% (inactive). As for `CCN(CC)c1ccc(/C=N/NC(=O)Cc2ccc(Nc3ccnc(C(F)(F)F)c3)cc2)c(O)c1`, the growth is 48.2% (inactive).

For the compound `COc1cc(/C=N/Nc2ccc(Br)cc2)cc(OC)c1OC`, the growth was 68.4% (inactive). Take `OCCNCCNC(Cc1ccc(Cl)cc1)c1ccccc1` (stereo not given): the growth was 63.6% (inactive). On to `CC(C)=CCNc1ncnc2c1ncn2C1OC(CO)C(O)C1O` (stereo not given), for which the growth is 19.2% [1 mM] (inactive). For the compound `COc1cccc(CNc2c3ccccc3nc3ccccc23)c1`, the growth was 45.9% (inactive). As to `Cc1ccc(C2CC(c3nc(-c4ccc(Cl)cc4)oc3C)=NN2C(=O)c2ccncc2)cc1` (stereo not given), the growth is 107% (inactive). Then `C=CCOC(=O)C1=C(C)N(CC)C(=O)NC1c1c(Cl)n(C)c2ccccc12` (stereo not given), with 90% (inactive); and `CCN(CC)CCN1C(=O)c2c(c(C)c3c(oc4ccc(O)cc43)c2C)C1=O`, with 97.6% (inactive).

Regarding `CC1=C2[C@@H](CC1)[C@]1(C)O[C@@](C3CCCCC3)(C[C@H]1OC(=O)CO)[C@H]2OC(=O)/C=C/c1ccccc1`, the growth was 88.8% (inactive). On to `CCOC(=O)c1c(C)nc2ccccc2c1/C=C/c1cccs1`, for which the growth is 87.8% (inactive). On to `CCn1c(-c2cc3c([nH]c4ccccc43)c(-c3cccc(O)c3)n2)n[nH]c1=S`, for which the growth is 98.1% (inactive). Take `O=C(CN1CCN(c2cc3c(cc2F)c(=O)c(C(=O)O)cn3C2CC2)CC1)N/N=C/c1ccco1`: the growth was 85.1% (inactive).

For the compound `COc1ccc(-c2nc(-c3cn(C)c4ncccc34)cs2)cc1`, the growth is 28% [100 µM] (inactive).

For the compound `Cc1nc2cc(O)c(O)cc2cc1Oc1ccc(NC(=O)Nc2ccc(Cl)c(Cl)c2)cc1`, the growth was 122% (inactive). Turning to `C[C@@H]1O[C@@H](O[C@@H]2C[C@H](c3ccc4c(c3O)C(=O)C3=C(C4=O)[C@@]4(O)C(=O)C[C@](C)(O)C[C@@]4(O)C=C3)O[C@H](C)[C@H]2O)CC[C@@H]1O[C@H]1C[C@@H](O)[C@H](O)[C@@H](C)O1`, the growth is 110% (inactive). As to `C=C1C(=O)O[C@H]2[C@H]1CC/C(CNC(=O)c1c[nH]c3ccc(F)cc13)=C\CC[C@@]1(C)O[C@@H]21`, the growth is 19.6% (inactive). Consider `O=S(=O)(NCCNc1nccc(-c2c(-c3cccc(O)c3)nc3occn23)n1)c1ccc(Br)cc1`, for which the growth is 51% (inactive). Consider `C[C@]1(O)CC(=O)[C@]2(O)C3=C(C=C[C@]2(O)C1)C(=O)c1c(O)cccc1C3=O`, for which the growth is 38.8% (inactive). In the case of `S=c1[nH]c(=S)c2c(-c3ccccc3)c(-c3ccccc3)oc2[nH]1`, the growth was 95.2% (inactive). As to `Cc1ccc2c(-c3nnc(N)s3)cc(=O)oc2c1C`, the growth is 114% (inactive). `Nc1nc2c(c3ncccc13)C(c1cccc(Cl)c1)Cc1ncccc1-2` (stereo not given): the growth was 44.7% (inactive). On to `Cc1ccc(-c2nc(N3CCNCC3)c3oc(-c4ccc(C)cc4)nc3n2)cc1`, for which the growth is 78.4% (inactive). As for `CSC(SC)=C(C#N)c1nc2ccccc2s1`, the growth is 72.5% (inactive).

For the compound `COc1cc(Cl)c(C)cc1NC(=O)c1cc2ccccc2cc1O`, the growth was 20% (inactive). For `O=C(NNC(=O)c1ccc(NC(=O)c2ccccn2)cc1)Nc1ccc2ccccc2c1`, the growth was 121% (inactive).

Consider `Cc1ccc2nc(/C(C#N)=C(/CCCO)NC(Cc3ccccc3)C(=O)OCc3ccccc3)[nH]c(=O)c2c1` (stereo not given), for which the growth was 89.2% (inactive). The figure for `O=C(/C=C/c1ccc(Cl)cc1)c1cccc(OCCCOc2cccc(C(=O)/C=C/c3ccc(Cl)cc3)c2)c1` is 113% (inactive); for `C=C1CC[C@@H]2[C@](C)(COC(C)=O)[C@H](OC(C)=O)CC[C@@]2(C)[C@@H]1CC(Nc1ccc(S(=O)(=O)NC(C)=O)cc1)C1=CCOC1=O` (stereo not given in full) it is -40.1% (active). With `COc1cc(-c2nc3cc(Cl)c(Cl)cc3[nH]2)ccc1OCC(=O)N=Nc1c(O)[nH]c2ccc(Cl)cc12`, the growth was 26.8% (inactive).
